Test results as given in PubChem BioAssay.
“And” between values parts separate entries of the source, which are not always exact repeats. Equal values may be shown once. For some of these results: Entries with a potency or affinity are not part of this list. The source made the active and inactive calls. Unless noted, the rule behind the calls is not given here.

Legend:
[1] = antimalarial activity against Dd2 strain (AID 2302;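 active = growth inhibition above 50% at the single 2 µM test dose, taken to imply half-maximal potency below 2 µM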;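 note: 0% = DMSO untreated growth and 100% = chloroquine plus artemisinin killed control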); settings: P. falciparum Dd2 in RBCs, LDH growth readout, 72 h; at 2 µM; stronger effect = higher value
[2] = HepG2 cytotoxicity, primary screen, cytotoxicity control for P. falciparum antimalarial project, cell-based, ATP luminescence (AID 2303;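 active = inhibition above 50%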;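 note: 0% = DMSO wells and 100% = digitonin-killed cells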); settings: HepG2 viability, 24-48 h, at 10 µM, stronger effect = higher value
[3] = biological target: L-lactate dehydrogenase (Plasmodium falciparum (isolate CDC / Honduras)) (UniProt Q27743); assay: PfLDH activity inhibition – cell lysate, 3D7 strain, counter-screen for P. falciparum growth inhibition project (AID 2304);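 note: 0% = vehicle and 100% = reference inhibitor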; settings: P. falciparum 3D7 crude extract, LDH APAD/NBT absorbance; at 2 µM; stronger effect = higher value
[4] = inhibition of 3D7 malaria parasite growth – strain 3D7 (AID 2306);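 note: 0% = DMSO wells and 100% = chloroquine plus artemisinin control wells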; settings: P. falciparum 3D7 erythrocytic growth, LDH absorbance, 72 h; at 2 µM; stronger effect = higher value
[5] = biological target: Calcium-dependent protein kinase 1 (Plasmodium falciparum (isolate 3D7)) (UniProt P62344); assay: PfCDPK1 kinase inhibitors, biochemical, TCAMS library (AID 1159585; cut-off not given, nearly all actives have IC50 up to about 0.98 µM;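 note: inhibitors leave more ATP so luminescence rises with inhibition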); settings: recombinant PfCDPK1, Kinase-Glo ATP depletion luminescence
[6] = biological target: Plasmodium falciparum protein kinase 6 (PK6, PF3D7_1337100) (UniProt Q8IDW1); assay: PfPK6 kinase inhibitors, biochemical, TCAMS library (AID 1159586); settings: recombinant PfPK6, Kinase-Glo ATP depletion luminescence
[7] = biological target: Protein kinase 7 (PK7), Plasmodium falciparum 3D7 (PF3D7_0213400) (UniProt Q7YTF7); assay: inhibition of Plasmodium PK7 catalytic activity – biochemical, TCAMS antimalarial set, Kinase-Glo luminescence (AID 1159587); settings: recombinant PfPK7, Kinase-Glo ATP depletion luminescence
[8] = biological target: Calcium-dependent protein kinase 4 (Plasmodium falciparum (isolate 3D7)) (UniProt Q8IBS5); assay: PfCDPK4 kinase inhibitors, biochemical, TCAMS library (AID 1159588; cut-off not given, nearly all actives have IC50 up to about 0.91 µM); settings: recombinant PfCDPK4, Kinase-Glo ATP depletion luminescence
[9] = sensitizers of A549 cells to miR-34 induction, primary screen, imaging, A549 dox-inducible miR-34, nuclei and caspase counts (AID 1347080;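 active = compounds whose cell count with miR-34 switched on is under 0.7 times the count with it off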); settings: A549 miR-34 inducible, Hoechst nuclei count, 48 h
[10] = viability rescue of complex I mutant cybrids, primary screen, cell-based, galactose medium, ATP luminescence (AID 1645843;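 active = z-score of at least 1.8 in each of two replicates, scored against plate mean and spread of sample wells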;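 note: positive z means more ATP and so rescue of galactose-driven cybrid death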); settings: complex I mutant cybrid cells, 72 h, stronger effect = higher value

Plasmodium falciparum protein kinase 6 (PK6, PF3D7_1337100), sequence (Q8IDW1 1-305): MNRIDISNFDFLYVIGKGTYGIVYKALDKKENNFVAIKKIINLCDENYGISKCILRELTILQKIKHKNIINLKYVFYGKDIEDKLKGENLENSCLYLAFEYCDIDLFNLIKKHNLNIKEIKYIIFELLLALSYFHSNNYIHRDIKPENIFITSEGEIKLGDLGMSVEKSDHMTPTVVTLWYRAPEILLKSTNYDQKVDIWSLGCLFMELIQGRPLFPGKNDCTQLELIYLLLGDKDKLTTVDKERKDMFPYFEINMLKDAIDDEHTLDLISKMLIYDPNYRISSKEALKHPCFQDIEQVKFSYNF
Protein kinase 7 (PK7), Plasmodium falciparum 3D7 (PF3D7_0213400), sequence (Q7YTF7 1-343): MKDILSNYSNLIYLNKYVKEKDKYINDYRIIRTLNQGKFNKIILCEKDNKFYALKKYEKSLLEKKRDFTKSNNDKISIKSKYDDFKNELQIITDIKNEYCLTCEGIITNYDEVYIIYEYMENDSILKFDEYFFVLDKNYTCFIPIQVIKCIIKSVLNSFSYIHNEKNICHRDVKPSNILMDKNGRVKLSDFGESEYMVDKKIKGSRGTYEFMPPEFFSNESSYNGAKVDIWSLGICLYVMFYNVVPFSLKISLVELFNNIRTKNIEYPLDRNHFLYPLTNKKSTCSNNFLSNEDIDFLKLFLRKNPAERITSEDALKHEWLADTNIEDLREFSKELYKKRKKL
Calcium-dependent protein kinase 1 (Plasmodium falciparum (isolate 3D7)), sequence (P62344 whole entry, looked up): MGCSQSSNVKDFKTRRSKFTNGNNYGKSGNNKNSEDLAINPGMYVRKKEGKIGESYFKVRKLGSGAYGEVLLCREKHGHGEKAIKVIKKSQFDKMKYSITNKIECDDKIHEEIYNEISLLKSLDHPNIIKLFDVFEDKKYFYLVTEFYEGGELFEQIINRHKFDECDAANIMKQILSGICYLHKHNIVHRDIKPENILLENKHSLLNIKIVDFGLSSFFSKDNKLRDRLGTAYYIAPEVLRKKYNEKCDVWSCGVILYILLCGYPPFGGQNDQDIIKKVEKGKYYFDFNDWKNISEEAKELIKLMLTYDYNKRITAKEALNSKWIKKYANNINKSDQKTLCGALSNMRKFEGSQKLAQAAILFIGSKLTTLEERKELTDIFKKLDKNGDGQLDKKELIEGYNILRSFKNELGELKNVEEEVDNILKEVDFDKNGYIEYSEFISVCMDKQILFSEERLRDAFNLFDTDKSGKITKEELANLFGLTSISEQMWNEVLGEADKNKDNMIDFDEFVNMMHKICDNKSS
Calcium-dependent protein kinase 4 (Plasmodium falciparum (isolate 3D7)), sequence (Q8IBS5 whole entry, looked up): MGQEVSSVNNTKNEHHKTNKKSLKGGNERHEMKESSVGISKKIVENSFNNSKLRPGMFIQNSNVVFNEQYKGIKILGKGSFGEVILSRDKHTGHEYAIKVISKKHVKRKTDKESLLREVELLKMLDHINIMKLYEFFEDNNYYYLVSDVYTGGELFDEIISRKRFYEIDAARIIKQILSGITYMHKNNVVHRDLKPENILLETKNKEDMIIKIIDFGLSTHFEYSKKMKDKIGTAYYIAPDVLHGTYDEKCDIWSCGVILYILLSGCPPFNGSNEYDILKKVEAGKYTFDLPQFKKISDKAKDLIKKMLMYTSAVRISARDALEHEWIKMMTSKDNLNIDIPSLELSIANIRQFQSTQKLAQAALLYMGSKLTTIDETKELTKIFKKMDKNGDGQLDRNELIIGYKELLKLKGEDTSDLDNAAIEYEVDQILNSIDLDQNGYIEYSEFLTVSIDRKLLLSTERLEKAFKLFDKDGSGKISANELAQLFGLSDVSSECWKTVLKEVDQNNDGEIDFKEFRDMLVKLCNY
L-lactate dehydrogenase (Plasmodium falciparum (isolate CDC / Honduras)), sequence (Q27743 whole entry, looked up): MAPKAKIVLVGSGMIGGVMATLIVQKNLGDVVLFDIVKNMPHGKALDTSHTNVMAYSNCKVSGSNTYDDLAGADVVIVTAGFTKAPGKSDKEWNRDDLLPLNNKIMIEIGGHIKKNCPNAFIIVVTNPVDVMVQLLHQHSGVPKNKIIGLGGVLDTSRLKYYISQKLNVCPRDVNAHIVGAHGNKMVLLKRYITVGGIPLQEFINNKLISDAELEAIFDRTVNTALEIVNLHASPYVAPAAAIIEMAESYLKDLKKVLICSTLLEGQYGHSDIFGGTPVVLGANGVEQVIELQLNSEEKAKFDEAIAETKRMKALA

Row | SMILES | growth inhibition [1] | inhibition [2] | inhibition [3] | growth inhibition [4] | outcome [5] | outcome [6] | outcome [7] | outcome [8] | fold change ([9]; stronger effect = lower value, cell number ratio, induced over uninduced) | fold change ([9]; measured here: relative caspase fold change +Dox/-Dox) | cell count ([9]; measured here: total cells with miR-34 induction, stronger effect = lower value) | cell count ([9]; measured here: total cells without miR-34 induction) | z-score [10]
1 | CN(C)CCCSc1ccccc1NC(=O)C=Cc1ccccc1 | -3% (inactive) | -4% (inactive) | -5% (inactive) | 85% (active) | inactive | inactive | inactive | inactive | 0.957 (inactive) | 1.81 | 8880 | 9280 | -0.13 (inactive)
2 | COc1ccc(NC(=O)NC2CCN(CCCOc3ccnc4cc(Cl)ccc34)C2)cc1OC (configuration not stated) | 16% (inactive) | 6% (inactive) | 1% (inactive) | 90% (active) | inactive | inactive | inactive | inactive |  |  |  |  | 
3 | COCc1cccc(-c2cc(-c3ccc(S(C)(=O)=O)cc3)cnc2N)c1 | 88% (active) | 10% (inactive) | -2% (inactive) | 98% (active) | inactive | inactive | inactive | inactive |  |  |  |  | 
4 | NC(=O)COc1cccc2c1CCN(CCN1CCC(NC(=O)c3ccc(-c4ccc(Cl)cc4)cc3)CC1)C2 | 6% (inactive) | 44% (inactive) | -1% (inactive) | 92% (active) | inactive | inactive | inactive | inactive |  |  |  |  | 
5 | Cc1cc(N(C)C)nc(Nc2ccc(NC(=O)c3ccccc3F)cc2)n1 | 26% (inactive) | 0% (inactive) | 4% (inactive) | 89% (active) | inactive | inactive | inactive | inactive |  |  |  |  | 
6 | N#CC(c1ccc(Br)cc1)c1ccc2c(C(F)(F)F)cc(C(F)(F)F)nc2n1 (configuration not stated) | 98% (active) | 75% (active) | -2% (inactive) | 101% (active) | inactive | inactive | inactive | inactive |  |  |  |  | 
7 | CC1(C)N=C(N)N=C(N)N1OCCCCOc1ccccc1 | 95% (active) | 60% (active) | -1% (inactive) | 95% (active) | inactive | inactive | inactive | inactive |  |  |  |  | 
8 | Cc1cccc2[nH]c(-c3ccc(-c4cccc(CN5CCCC5CN)c4)s3)nc12 (configuration not stated) | 45% (inactive) | 20% (inactive) | 5% (inactive) | 91% (active) | inactive | inactive | inactive | inactive |  |  |  |  | 
9 | CC(=O)N/N=C/[C@H](CCc1ccccc1)NC(=O)[C@H](CC(C)C)NC(=O)c1ccc(OCCN2CCOCC2)cc1 | 87% (active) | 4% (inactive) | -9% (inactive) | 96% (active) | inactive | inactive | inactive | inactive |  |  |  |  | 
10 | CC(C)(C)c1ccc(N2C(N)=NC(N)=NC2(C)C)cc1 | -2% (inactive) | 27% (inactive) | -2% (inactive) | 93% (active) | inactive | inactive | inactive | inactive |  |  |  |  | 
11 | Cc1cc(NN=Cc2ccc(Cl)cc2)c2ccccc2n1 | 87% (active) | 5% (inactive) | -3% (inactive) | 100% (active) | inactive | inactive | inactive | inactive |  |  |  |  | 
12 | O=C(Nc1ccc(C(F)(F)F)cc1)Nc1ccccc1N1CCNCC1 | 69% (active) | 39% (inactive) | 4% (inactive) | 94% (active) | inactive | inactive | inactive | inactive |  |  |  |  | 
13 | O=C(/C=C/c1ccc(Cl)c(Cl)c1)NCCCCCN1CC[C@H](NC(=O)c2ccc3c(c2)OCO3)C1 | 3% (inactive) | 32% (inactive) | 0% (inactive) | 94% (active) | inactive | inactive | inactive | inactive |  |  |  |  | 
14 | O=C(Nc1cccc(C(F)(F)F)c1)N1CCOC(CCN2CCC3(CCc4ccccc43)CC2)(c2ccc(Cl)c(Cl)c2)C1 (configuration not stated) | 70% (active) | 31% (inactive) | 0% (inactive) | 99% (active) | inactive | inactive | inactive | inactive |  |  |  |  | 
15 | CN1CCC(NCc2cccc(-c3cccc(-c4nc5ccc(C(F)(F)F)cc5[nH]4)c3)c2)CC1 | 101% (active) | 35% (inactive) | -1% (inactive) | 101% (active) | inactive | inactive | inactive | inactive |  |  |  |  | 
16 | CC(=O)N1N=C(c2ccc(Cl)cc2)Sc2c1nc(C1CCCCC1)n2C(C)=O | 67% (active) | 1% (inactive) | -1% (inactive) | 103% (active) | inactive | inactive | inactive | inactive |  |  |  |  | 
17 | Cc1cc(O)c(-c2cc(C(=O)Nc3cccnc3)[nH]n2)cc1C | 97% (active) | 12% (inactive) | -7% (inactive) | 97% (active) | inactive | inactive | inactive | inactive |  |  |  |  | 
18 | CC(C)CNCc1cccc(-c2cccc(CNCCCN3CCN(C)CC3)c2)c1 | 7% (inactive) | 5% (inactive) | 1% (inactive) | 88% (active) | inactive | inactive | inactive | inactive |  |  |  |  | 
19 | O=C(NCCCCN1CCCC2c3ccc(O)cc3CCC21)c1ccc(-c2ccccc2)cc1 (configuration not stated) | 25% (inactive) and 7% (inactive) | 32% (inactive) and 26% (inactive) | -8% (inactive) and 3% (inactive) | 96% (active) | inactive | inactive | inactive | inactive |  |  |  |  | 
